In PubChem BioAssay AID1159580 (chemical genetic matrix, 2015):
About 2,000 (36%) of roughly 5,500 compounds were called active. Roughly 18% stayed inconclusive and do not appear here. Rule as the data show it: active = normalized growth mostly below about 0.91 (no sharp cut-off); inconclusive = no clear call, values can overlap the other calls; inactive = mostly above about 0.92. This is one part of the list.

Test: chemical genetic growth profiling, strain panel (AID 1159580);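 also: tested at 20 µM; growth read once vehicle control cultures reached saturation at 30 °C; 1 = growth at the plate median or of vehicle wells; lower values mean less growth of the strain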
Details: S. cerevisiae deletion strains, growth OD

Measured: normalized growth

COC1C=CC23c4cc5c(cc4CN(CC2O)[C@@H]3C1)OCO5 (stereo partly specified)
inactive: locus YAL021C, strain ccr4, stronger effect = lower value 0.974 | locus YAL026C, strain drs2, stronger effect = lower value 0.956 | locus YAL030W, strain snc1, stronger effect = lower value 0.989 | locus YBL061C, strain skt5, stronger effect = lower value 0.967 | locus YBR009C, strain hhf1, stronger effect = lower value 0.969 | locus YBR021W, strain FUR4, stronger effect = lower value 1.01 | locus YBR023C, strain chs3, stronger effect = lower value 0.966 | locus YBR171W, strain sec66, stronger effect = lower value 0.962 | locus YBR229C, strain ROT2, stronger effect = lower value 1.01 | locus YBR231C, strain swc5, stronger effect = lower value 0.963 | locus YBR279W, strain paf1, stronger effect = lower value 0.971 | locus YCL011C, strain gbp2, stronger effect = lower value 0.956 | locus YCL016C, strain dcc1, stronger effect = lower value 0.992 | locus YCL029C, strain bik1, stronger effect = lower value 1 | locus YCL069W, strain vba3, stronger effect = lower value 0.948 | locus YCR088W, strain abp1, stronger effect = lower value 0.971 | locus YDL005C, strain med2, stronger effect = lower value 0.944 | locus YDL035C, strain GPR1, stronger effect = lower value 1.01 | locus YDL040C, strain nat1, stronger effect = lower value 0.975 | locus YDL074C, strain BRE1, stronger effect = lower value 1.05 | locus YDL101C, strain DUN1, stronger effect = lower value 1.04 | locus YDL134C, strain PPH21, stronger effect = lower value 1.03 | locus YDL185W, strain tfp1, stronger effect = lower value 1 | locus YDL192W, strain arf1, stronger effect = lower value 0.982 | locus YDR001C, strain nth1, stronger effect = lower value 0.979 | locus YDR069C, strain doa4, stronger effect = lower value 0.944 | locus YDR101C, strain arx1, stronger effect = lower value 0.962 | locus YDR137W, strain rgp1, stronger effect = lower value 0.933 | locus YDR159W, strain sac3, stronger effect = lower value 0.964 | locus YDR162C, strain NBP2, stronger effect = lower value 1.03 | locus YDR195W, strain ref2 0.962 | locus YDR297W, strain sur2, stronger effect = lower value 0.977 | locus YDR318W, strain mcm21, stronger effect = lower value 0.995 | locus YDR334W, strain swr1, stronger effect = lower value 0.966 | locus YDR335W, strain msn5, stronger effect = lower value 0.959 | locus YDR388W, stronger effect = lower value 1 | locus YDR392W, strain spt3, stronger effect = lower value 1.06 | locus YDR502C, strain sam2, stronger effect = lower value 1.01 | locus YEL003W, strain gim4, stronger effect = lower value 0.972 | locus YEL037C, strain rad23, stronger effect = lower value 0.973 | locus YEL061C, strain CIN8 (second series), stronger effect = lower value 0.945 | locus YER015W, strain faa2, stronger effect = lower value 0.986 | locus YER016W, strain bim1, stronger effect = lower value 0.971 | locus YER110C, stronger effect = lower value 1 | locus YER111C, strain swi4, stronger effect = lower value 0.961 | locus YER155C, strain BEM2 (second series), stronger effect = lower value 0.978 | locus YER155C, strain BEM2, stronger effect = lower value 0.997 | locus YER167W, strain BCK2, stronger effect = lower value 0.992 | locus YFR010W, strain ubp6, stronger effect = lower value 0.939 | locus YGL078C, strain dbp3, stronger effect = lower value 1.03 | locus YGL086W, strain mad1, stronger effect = lower value 0.999 | locus YGL167C, strain pmr1, stronger effect = lower value 0.971 | locus YGL173C, strain kem1, stronger effect = lower value 0.968 | locus YGL227W, strain vid30, stronger effect = lower value 0.979 | locus YGL240W, strain doc1, stronger effect = lower value 0.999 | locus YGL248W, strain PDE1, stronger effect = lower value 1.04 | locus YGL253W, strain hxk2, stronger effect = lower value 0.951 | locus YGR135W, strain pre9, stronger effect = lower value 1.05 | locus YGR229C, strain SMI1, stronger effect = lower value 1.06 | locus YGR252W, strain gcn5, stronger effect = lower value 1.09 | locus YHR013C, strain ard1, stronger effect = lower value 0.95 | locus YHR027C, strain rpn1, stronger effect = lower value 0.977 | locus YHR079C, strain IRE1 (second series), stronger effect = lower value 1.01 | locus YHR094C, strain hxt1, stronger effect = lower value 0.992 | locus YHR129C, strain ARP1, stronger effect = lower value 1.02 | locus YHR142W, strain chs7, stronger effect = lower value 0.956 | locus YHR200W, strain rpn10, stronger effect = lower value 1.01 | locus YIL066C, strain RNR3, stronger effect = lower value 1.02 | locus YIL073C, strain SPO22, stronger effect = lower value 0.964 | locus YIL125W, strain kgd1, stronger effect = lower value 0.981 | locus YIR030C, strain dcg1, stronger effect = lower value 1 | locus YJL092W, strain hpr5, stronger effect = lower value 0.948 | locus YJL095W, strain BCK1 (second series), stronger effect = lower value 0.965 | locus YJL095W, strain BCK1, stronger effect = lower value 1.08 | locus YJL115W, strain asf1, stronger effect = lower value 0.988 | locus YJL129C, strain trk1, stronger effect = lower value 0.976 | locus YJL134W, strain LCB3, stronger effect = lower value 1 | locus YJL154C, strain vps35, stronger effect = lower value 0.968 | locus YJL164C, strain tpk1, stronger effect = lower value 0.973 | locus YJL166W, strain qcr8, stronger effect = lower value 0.965 | locus YJL168C, strain set2, stronger effect = lower value 1.01 | locus YJL187C, strain SWE1 (second series), stronger effect = lower value 1.04 | locus YJL187C, strain SWE1, stronger effect = lower value 0.957 | locus YKL009W, strain mrt4, stronger effect = lower value 1.02 | locus YKL068W, stronger effect = lower value 1 | locus YKL085W, strain MDH1 (second series), stronger effect = lower value 1.01 | locus YKL085W, strain MDH1, stronger effect = lower value 1.01 | locus YKL160W, strain elf1, stronger effect = lower value 0.995 | locus YKR001C, strain vps1, stronger effect = lower value 0.978 | locus YKR026C, strain gcn3, stronger effect = lower value 0.983 | locus YKR091W, strain srl3, stronger effect = lower value 0.98 | locus YLL001W, strain dnm1, stronger effect = lower value 0.973 | locus YLL026W, stronger effect = lower value 1 | locus YLL041C, strain sdh2, stronger effect = lower value 0.969 | locus YLR027C, strain aat2, stronger effect = lower value 0.991 | locus YLR039C, strain RIC1, stronger effect = lower value 1.06 | locus YLR058C, strain SHM2, stronger effect = lower value 1.02 | locus YLR102C, strain apc9, stronger effect = lower value 0.995 | locus YLR221C, strain rsa3, stronger effect = lower value 0.956 | locus YLR258W, strain gsy2, stronger effect = lower value 0.97 | locus YLR262C, strain YPT6 (second series), stronger effect = lower value 0.917 | locus YLR262C, strain YPT6, stronger effect = lower value 1.07 | locus YLR268W, strain sec22, stronger effect = lower value 0.974 | locus YLR320W, strain mms22, stronger effect = lower value 0.975 | locus YLR342W, strain FKS1, stronger effect = lower value 0.99 | locus YLR357W, strain rsc2, stronger effect = lower value 0.967 | locus YLR370C, strain arc18, stronger effect = lower value 0.949 | locus YLR371W, strain rom2, stronger effect = lower value 0.976 | locus YLR384C, strain iki3, stronger effect = lower value 0.966 | locus YLR418C, strain cdc73, stronger effect = lower value 1.04 | locus YML016C, strain PPZ1, stronger effect = lower value 1.01 | locus YML032C, strain rad52, stronger effect = lower value 0.98 | locus YML120C, strain ndi1, stronger effect = lower value 1 | locus YML124C, strain tub3, stronger effect = lower value 0.991 | locus YMR058W, strain fet3, stronger effect = lower value 0.983 | locus YMR078C, strain ctf18, stronger effect = lower value 1.01 | locus YMR125W, strain sto1, stronger effect = lower value 0.922 | locus YMR129W, stronger effect = lower value 0.991 | locus YMR205C, strain PFK2, stronger effect = lower value 0.998 | locus YMR223W, strain ubp8, stronger effect = lower value 0.998 | locus YMR231W, strain pep5, stronger effect = lower value 0.974 | locus YMR263W, strain SAP30, stronger effect = lower value 1.03 | locus YMR307W, strain GAS1, stronger effect = lower value 1.06 | locus YNL067W, strain RPL9B, stronger effect = lower value 1.04 | locus YNL071W, strain lat1, stronger effect = lower value 0.97 | locus YNL153C, strain GIM3, stronger effect = lower value 1.04 | locus YNL209W, strain ssb2, stronger effect = lower value 0.981 | locus YNL233W, strain BNI4, stronger effect = lower value 1.04 | locus YNL248C, strain rpa49, stronger effect = lower value 0.949 | locus YNL250W, strain rad50, stronger effect = lower value 1.03 | locus YNL271C, strain bni1, stronger effect = lower value 0.988 | locus YNL298W, strain CLA4, stronger effect = lower value 0.994 | locus YNL307C, strain MCK1, stronger effect = lower value 1.01 | locus YNL322C, strain KRE1 (second series), stronger effect = lower value 0.935 | locus YNR049C, strain mso1, stronger effect = lower value 0.975 | locus YNR052C, strain pop2, stronger effect = lower value 0.997 | locus YOL012C, strain htz1 0.915 | locus YOL147C, strain pex11, stronger effect = lower value 1 | locus YOR001W, strain rrp6, stronger effect = lower value 0.978 | locus YOR061W, strain CKA2, stronger effect = lower value 0.996 | locus YOR069W, strain VPS5, stronger effect = lower value 1.01 | locus YOR070C, strain gyp1, stronger effect = lower value 0.999 | locus YOR080W, strain dia2, stronger effect = lower value 0.976 | locus YOR106W, strain vam3, stronger effect = lower value 0.992 | locus YOR136W, strain idh2, stronger effect = lower value 1 | locus YOR144C, strain elg1, stronger effect = lower value 0.995 | locus YOR184W, strain ser1, stronger effect = lower value 0.967 | locus YOR265W, strain rbl2, stronger effect = lower value 0.99 | locus YOR270C, strain vph1, stronger effect = lower value 0.847 | locus YOR290C, strain snf2, stronger effect = lower value 0.976 | locus YOR316C, strain cot1, stronger effect = lower value 1 | locus YPL051W, strain arl3, stronger effect = lower value 0.99 | locus YPL055C, strain LGE1, stronger effect = lower value 1.03 | locus YPL078C, strain atp4, stronger effect = lower value 0.986 | locus YPL106C, strain sse1, stronger effect = lower value 0.982 | locus YPL240C, strain hsp82, stronger effect = lower value 0.965 | locus YPR119W, strain clb2, stronger effect = lower value 0.994 | locus YPR141C, strain kar3, stronger effect = lower value 0.993 | locus YPR163C, strain tif3, stronger effect = lower value 1 | locus YPR167C, strain met16, stronger effect = lower value 1 | strain wtn01, stronger effect = lower value 1
